Data published in the supplement of paper PMC6522484.
± gives the standard deviation of the averaged measurements.

Tests used:
[1] = system: DLD1; experiment: cell viability (CellTiter-Glo) relative to plate median (fraction of plate median); higher = more viable cells; conditions: 5 µM; treatment time 24 h; reporter: 7TFP
Summary of the method: (§1)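 Luminescence, normalised well by well to the plate median, is tabulated as a mean of independent replicates. There were two replicates, run on colorectal cancer lines stably transduced with lentiviral TCF/Wnt firefly luciferase reporters and dosed with library compounds at a final 5 µM for 24 h. Readouts were firefly luciferase or CellTiterGlo on parallel plates.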

[2] = system: HCT116; experiment: as above; conditions: 5 µM; treatment time 24 h; reporter: TCF4/Wnt
Summary of the method: as §1

[3] = system: SW480; experiment: as above; conditions: 5 µM; treatment time 24 h; reporter: 7TFP
Summary of the method: as §1

[4] = system: DLD1; experiment: TCF/Wnt firefly luciferase reporter signal relative to plate median (fraction of plate median); higher = higher Wnt reporter signal; conditions: 5 µM; treatment time 24 h; reporter: 7TFP
Summary of the method: as §1

[5] = system: SW480; experiment: as above; conditions: 5 µM; treatment time 24 h; reporter: 7TFP
Summary of the method: as §1

Row | SMILES | cell viability [1] | cell viability [2] | cell viability [3] | TCF/Wnt firefly luciferase reporter signal [4] | TCF/Wnt firefly luciferase reporter signal [5]
1 | CN(C)CCC(c1ccccc1)c1ccccn1 (stereo not given) | 0.973 ± 0.039 | 1 ± 0.18 | 0.963 ± 0.032 | 1.16 ± 0.035 | 1.055 ± 0.0071
2 | CC(=O)OCC(CCn1cnc2cnc(N)nc21)COC(C)=O | 0.9935 ± 0.0021 | 0.97 ± 0.04 | 0.9805 ± 0.0092 | 0.984 ± 0.052 | 1.025 ± 0.0071
3 | CC(C)CCC[C@@H](C)[C@H]1CC[C@H]2[C@@H]3CC(=O)[C@H]4C[C@@H](O)CC[C@]4(C)[C@H]3CC[C@]12C [5alpha-CHOLESTAN-3beta-OL-6-ONE] | 0.985 ± 0.05 | 1.01 ± 0.014 | 1.015 ± 0.0071 | 0.904 ± 0.15 | 0.874 ± 0.047
4 | CN(C)CCC=C1c2ccccc2CCc2ccccc21 | 0.958 ± 0.036 | 0.997 ± 0.047 | 0.989 ± 0.016 | 0.952 ± 0.061 | 0.963 ± 0.046
5 | C/C=C(\C)C(=O)[C@@H](C)/C=C(\C)[C@H]1O[C@@](O)([C@@](O)(CC)C(=O)N[C@@H]2C(=O)N3NCCC[C@@H]3C(=O)N(O)[C@@H](C)C(=O)N(C)[C@H](C)C(=O)N3NCCC[C@H]3C(=O)N[C@H]([C@H](C)O)C(=O)O[C@H]2C(C)C)CC[C@@H]1C | 0.983 ± 0.053 | 1.01 ± 0.17 | 1.08 | 1.01 ± 0.065 | 1.06 ± 0.035
6 | O=C(O)c1cn(-c2ccc(F)cc2)c2cc(N3CCNCC3)c(F)cc2c1=O | 0.906 ± 0.012 | 0.949 ± 0.029 | 0.998 ± 0.046 | 1.08 ± 0.11 | 1.06 ± 0.1
7 | CC(=O)C1=C(O)C=C2Oc3c(C(C)=O)c(O)c(C)c(O)c3C2(C)C1=O (stereo in doubt) | 0.995 ± 0.035 | 1.04 ± 0.028 | 0.968 ± 0.018 | 1.2 ± 0.13 | 0.973 ± 0.052
8 | Cc1cc(C)nc(NS(=O)(=O)c2ccc(N)cc2)n1 | 1.07 ± 0.11 | 0.975 ± 0.078 | 1.03 ± 0.047 | 1.025 ± 0.0071 | 1.08 ± 0.05
9 | CO[C@@]1(NC(=O)CSCC#N)C(=O)N2C(C(=O)O)=C(CSc3nnnn3C)CS[C@@H]21 | 0.998 ± 0.031 | 1.11 ± 0.057 | 0.9035 ± 0.0021 | 0.928 ± 0.023 | 1.02
10 | CC(=O)[C@H]1CC[C@H]2[C@@H]3CC=C4C[C@@H](OC(=O)CCC(=O)O)CC[C@]4(C)[C@H]3CC[C@]12C | 1.02 ± 0.021 | 1.01 ± 0.018 | 0.975 ± 0.033 | 0.97 ± 0.03 | 1.1 ± 0.028
11 | CCCCCCCCCCCC[C@@H](C(=O)O)[C@H](C)C(=O)O | 1.005 ± 0.0071 | 1.08 ± 0.25 | 1 ± 0.028 | 0.944 ± 0.11 | 1.03
12 | NCCCC(=O)O [gamma-AMINOBUTYRIC ACID] | 1.02 ± 0.046 | 1.02 ± 0.11 | 1.04 ± 0.05 | 1.06 ± 0.093 | 0.89 ± 0.24
13 | CC[C@H](/C=C/[C@@H](C)[C@H]1CC[C@H]2[C@@H]3CCC4=CC(=O)CC[C@]4(C)[C@H]3CC[C@]12C)C(C)C | 0.999 ± 0.087 | 0.976 ± 0.18 | 1.02 ± 0.041 | 1.05 | 1.06 ± 0.028
14 | CN1C(C(=O)Nc2ccccn2)=C(O)c2ccccc2S1(=O)=O | 0.97 ± 0.057 | 0.975 ± 0.036 | 0.92 ± 0.061 | 1.1 ± 0.071 | 1.14
15 | CCCCC[C@@H](O)[C@H]1C(=O)O[C@H](C)[C@@H](O)/C=C/C=C/C=C/C=C/C=C(\C)[C@@H](O)C[C@H](O)C[C@H](O)C[C@H](O)C[C@H](O)C[C@H](O)C[C@@H]1O | 1.02 | 1.05 ± 0.05 | 0.989 ± 0.03 | 1.01 ± 0.022 | 1.09 ± 0.078
16 | CCN(CC)C(C)CN1c2ccccc2Sc2ccccc21 (stereo not given) | 1.07 ± 0.11 | 1.02 ± 0.12 | 0.998 ± 0.045 | 0.927 ± 0.3 | 1.05 ± 0.078
17 | NC(=O)c1cnccn1 | 0.988 ± 0.045 | 0.9595 ± 0.0035 | 1.02 ± 0.05 | 1.02 ± 0.13 | 0.942 ± 0.083
18 | CCOc1ccc(C(=O)c2ccc(OC)c(O)c2O)cc1 | 1.01 ± 0.052 | 1.07 ± 0.028 | 1 ± 0.038 | 0.966 ± 0.025 | 1.03 ± 0.021
19 | O=C1c2c(O)ccc(O)c2C(=O)c2c(NCCNCCO)ccc(NCCNCCO)c21 | 1.09 ± 0.078 | 0.635 ± 0.19 | 0.997 ± 0.018 | 0.936 ± 0.03 | 0.436 ± 0.04
20 | COc1cc(C2Oc3cc([C@H]4Oc5cc(O)cc(O)c5C(=O)[C@@H]4O)ccc3OC2CO)ccc1O (stereo not given in full) | 1.09 ± 0.042 | 1.12 ± 0.16 | 1.02 ± 0.014 | 0.993 ± 0.081 | 0.967 ± 0.2
21 | Cn1c(=O)c2c(ncn2C)n(C)c1=O | 0.899 ± 0.05 | 0.953 ± 0.081 | 0.952 ± 0.0014 | 0.981 ± 0.11 | 1.01 ± 0.04
22 | CCC(=O)O[C@H]1CC[C@H]2[C@@H]3CCc4cc(O)ccc4[C@H]3CC[C@]12C | 1.01 ± 0.023 | 1 ± 0.16 | 1.02 ± 0.014 | 0.888 ± 0.11 | 0.994 ± 0.052
23 | CC(C)CCC[C@@H](C)[C@H]1CC[C@H]2[C@@H]3CC=C4C[C@@H](O)CC[C@]4(C)[C@H]3CC[C@]12C | 1.03 ± 0.067 | 1 ± 0.11 | 1.015 ± 0.0071 | 1.05 ± 0.081 | 1.04 ± 0.042
24 | O=C(O)C1CC([C@@H]2CCCCN2)CN2CCCCC12 (stereo not given in full) | 1.03 ± 0.11 | 1.03 ± 0.17 | 0.981 ± 0.015 | 1.07 ± 0.064 | 1 ± 0.064
25 | CCOc1ccc(Cc2nccc3cc(OCC)c(OCC)cc23)cc1OCC | 0.876 ± 0.016 | 0.885 ± 0.056 | 0.921 ± 0.0071 | 0.99 ± 0.13 | 0.95 ± 0.099
26 | CN(C)CCCN1c2ccccc2Sc2ccc(Cl)cc21 | 1.02 ± 0.054 | 0.957 ± 0.047 | 1.09 ± 0.14 | 0.928 ± 0.12 | 0.821 ± 0.13
27 | CC1=CC(=O)C(C(C)C)=CC1=O | 1.04 ± 0.057 | 1.03 ± 0.054 | 1.05 ± 0.014 | 1.09 ± 0.11 | 1.1 ± 0.064
28 | NC(=O)c1ccc[n+]([C@@H]2O[C@H](COP(=O)([O-])OP(=O)(O)OC[C@H]3O[C@@H](n4cnc5c(N)ncnc54)[C@H](O)[C@@H]3O)[C@@H](O)[C@H]2O)c1 | 0.955 ± 0.11 | 0.956 ± 0.09 | 0.942 ± 0.027 | 1.1 ± 0.057 | 1.24 ± 0.071
